Reference: PubChem BioAssay (NCATS)
Values joined by “and” are separate entries in the source; they are usually repeats but may differ in a detail not shown here. Equal entries are not always repeated. Results filed as inconclusive are left out. Active and inactive are the calls of the source. The call rests on the fitted dose curve; in most records, active means well fitted curve in the direction sought with a large enough effect; inconclusive means small, poorly fitted or top-dose-only effect, or another doubt; inactive means no such curve, though single readings can be large; an effect the other way counts as inactive or inconclusive.

Legend:
CRL-7250 = normal cell line; assay: Cytotoxic Profiling of Annotated Libraries Using Quantitative High-Throughput Screening (AID 1296008); details: Five cell lines viability, CellTiter-Glo ATP luminescence, 48-72 h; max response: active compounds read low; further: nearly all actives have a fitted effect of over 60% in size
In short: (§1)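 Cytotoxicity was measured as CellTiter-Glo ATP luminescence, read after 10 min at room temperature. Compound treatment of the cells lasted 48 or 72 hr at 37 degrees Celsius in a qHTS format.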

HEK293 = assay: as above; details: Five cell lines viability, CellTiter-Glo ATP luminescence, 48-72 h; max response: active compounds read low
In short: as §1

HaCat = assay: as above; details: Five cell lines viability, CellTiter-Glo ATP luminescence, 48-72 h; max response: active compounds read low
In short: as §1

NIH3T3 = assay: as above; details: Five cell lines viability, CellTiter-Glo ATP luminescence, 48-72 h; max response: active compounds read low
In short: as §1

MCC-13 = assay: qHTS assay to identify novel small-molecules to repurpose for Merkel cell carcinoma treatment (AID 1296009); details: MCC and control cell lines, CellTiter-Glo viability, 72 h; series mostly up to 46 µM; further: nearly all actives have a fitted effect of over 60% in size
In short: (§2)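 After compound transfer in DMSO, plates were kept 72 hr at 37 degree celsius. Luminescent ATP signal from CellTiter-Glo served as viability measure, normalized against DMSO and no-cell controls.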

MKL-2 = assay: as above; details: MCC and control cell lines, CellTiter-Glo viability, 72 h; series mostly up to 46 µM
In short: as §2

UISO = assay: as above; details: MCC and control cell lines, CellTiter-Glo viability, 72 h; series mostly up to 46 µM
In short: as §2

CAOV3 = assay: Primary qHTS to identify gynecologic anti-cancer compounds using libraries of approved drugs and bioactive compounds (AID 1345084); details: Gynecologic cancer cell panel viability, ATPlite luminescence, 48 h; series mostly up to 57.5 µM; further: nearly all actives have a fitted effect of over 55% in size
In short: (§3)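 Measured: luminescence after ATPlite addition (15 min, RT). Exposure: 48 h, 37 C, 5% CO2.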

HeLa = assay: as above; details: Gynecologic cancer cell panel viability, ATPlite luminescence, 48 h; series mostly up to 57.5 µM
In short: as §3

Hek293T = assay: as above; details: Gynecologic cancer cell panel viability, ATPlite luminescence, 48 h, control line for the selectivity index; series mostly up to 57.5 µM
In short: as §3

MKL-1 = assay: qHTS assay to identify novel small-molecules to repurpose for Merkel cell carcinoma treatment (AID 1296009); details: MCC and control cell lines, CellTiter-Glo viability, 72 h; series mostly up to 46 µM; further: nearly all actives have a fitted effect of over 60% in size
In short: as §2

WaGa = assay: as above; details: MCC and control cell lines, CellTiter-Glo viability, 72 h; series mostly up to 46 µM
In short: as §2

CASKI = assay: Primary qHTS to identify gynecologic anti-cancer compounds using libraries of approved drugs and bioactive compounds (AID 1345084); details: Gynecologic cancer cell panel viability, ATPlite luminescence, 48 h; series mostly up to 57.5 µM; further: nearly all actives have a fitted effect of over 55% in size
In short: as §3

Es-2 = assay: as above; details: Gynecologic cancer cell panel viability, ATPlite luminescence, 48 h; series mostly up to 57.5 µM
In short: as §3

KB-3-1 = assay: Cytotoxic Profiling of Annotated Libraries Using Quantitative High-Throughput Screening (AID 1296008); details: Five cell lines viability, CellTiter-Glo ATP luminescence, 48-72 h; max response: active compounds read low; further: nearly all actives have a fitted effect of over 60% in size
In short: as §1

MCC-26 = assay: qHTS assay to identify novel small-molecules to repurpose for Merkel cell carcinoma treatment (AID 1296009); details: MCC and control cell lines, CellTiter-Glo viability, 72 h; series mostly up to 46 µM; further: nearly all actives have a fitted effect of over 60% in size
In short: as §2

C33A = assay: Primary qHTS to identify gynecologic anti-cancer compounds using libraries of approved drugs and bioactive compounds (AID 1345084); details: Gynecologic cancer cell panel viability, ATPlite luminescence, 48 h; series mostly up to 57.5 µM; further: nearly all actives have a fitted effect of over 55% in size
In short: as §3
On the % scale 0 is the no-effect control and ±100 the full control effect; potency means the concentration at half of the fitted maximal effect.

CC(C)c1cc(-c2n[nH]c(=O)n2-c2ccc3c(ccn3C)c2)c(O)cc1O
active: Potency (CRL-7250) 148 nM and 103 nM | Potency (HEK293) 46.9 nM and 41.1 nM | Potency (HaCat) 65.1 nM | Potency (NIH3T3) 105 nM and 116 nM | Potency (MCC-13) 0.132 µM | Potency (UISO) 0.372 µM | Potency (Hek293T) 316 nM
inactive: Potency (MKL-2) | Potency (CAOV3) | Potency (HeLa)

CCN(CC)CCNC(=O)c1ccc2nc(-c3ccccc3)c(-c3ccc(CN4CCC(n5c(=O)[nH]c6ccccc65)CC4)cc3)nc2c1
inactive: Potency (CASKI) | Potency (Es-2) | Potency (HeLa)
active: Potency (CRL-7250) 9.35 µM | Potency (HEK293) 2.96 µM and 8.2 µM | Potency (NIH3T3) 10.5 µM | Potency (MCC-13) 8.33 µM | Potency (MKL-1) 1.32 µM | Potency (MKL-2) 1.18 µM | Potency (UISO) 16.6 µM | Potency (WaGa) 7.43 µM

c1cc(-c2cnn3cc(-c4ccc(OCCN5CCCCC5)cc4)cnc23)ccn1
active: Potency (CRL-7250) 6.62 µM | Potency (HEK293) 3.32 µM | Potency (KB-3-1) 3720 nM | Potency (NIH3T3) 0.372 µM | Potency (MCC-13) 16.6 µM | Potency (MKL-1) 11.8 µM | Potency (UISO) 5.9 µM | Potency (WaGa) 13.2 µM

O=c1[nH]c(=O)n(C2CCCO2)cc1F (stereo not drawn)
inactive: outcome (CRL-7250) | max response (HEK293) -0.0583% | outcome (KB-3-1) | Potency (MCC-13) | Potency (MCC-26) | Potency (MKL-1) | Potency (MKL-2) | Potency (UISO)

CCN(CC)CCCCNc1ncc2cc(-c3cc(OC)cc(OC)c3)c(NC(=O)NC(C)(C)C)nc2n1
active: Potency (CRL-7250) 0.264 µM | Potency (HEK293) 4.18 µM
inactive: max response (KB-3-1) -22.2% | Potency (MCC-13) | Potency (MKL-1) | Potency (MKL-2) | Potency (WaGa)

CCC1=C[C@@H]2CN(C1)Cc1c([nH]c3ccccc13)[C@@](C(=O)OC)(c1cc3c(cc1OC)N(C)[C@@H]1[C@@](O)(C(=O)OC)[C@H](OC(C)=O)[C@]4(CC)C=CCN5CC[C@]31[C@@H]54)C2
inactive: max response (HaCat) -8.6%
active: Potency (CRL-7250) 0.0469 µM | Potency (HEK293) 0.0235 µM | Potency (KB-3-1) 16.6 nM | Potency (MKL-1) 0.0118 µM

Cc1ccc(-c2ncn(-c3ccc(Nc4nccc(-c5cccc(N6CCOCC6)c5)n4)cc3)n2)cn1
active: Potency (CRL-7250) 0.118 µM | Potency (HEK293) 0.332 µM | Potency (HaCat) 418 nM | Potency (KB-3-1) 209 nM | Potency (MCC-13) 0.526 µM | Potency (MCC-26) 264 nM | Potency (MKL-1) 0.235 µM | Potency (MKL-2) 0.0526 µM

Cc1cn2c(-c3cn[nH]c3)cnc2c(Nc2ccc(C(=O)N3CCNCC3)cc2F)n1
active: Potency (CRL-7250) 6.51 µM | Potency (HEK293) 16.4 µM
inactive: Potency (MCC-13) | Potency (MCC-26) | Potency (MKL-1) | Potency (MKL-2) | Potency (WaGa) | Potency (C33A) | Potency (CASKI) | Potency (Es-2) | Potency (Hek293T)
